Cycloheximide cs: counter-screen for Shiga toxin inhibitors: cycloheximide protein synthesis inhibition; cell reporter, cycloheximide protein synthesis inhibition counterscreen; max response, %; 300,000 tested, 12% active; AID 2314; in the data active = max response mostly above about 13%, no sharp cut-off; inactive = mostly below about 14%; also: read at 38.3 µM for the half of the compounds with a filed dose; 0% is about no effect
Tb PYK inh: blocks Trypanosoma brucei pyruvate kinase. Q57TT1. Potency, µM (series often up to 76.8 µM), inactives show top-dose activity, negative = inhibition, most hits filed as inhibitors. 410,000 tested, 0.12% active. TbPYK enzyme, Kinase-Glo Plus ATP luminescence, 45 min; also: potency is read from the fitted curve at half-maximal effect; % is scaled to controls: 0 for no effect and ±100 for the full control effect; nearly all actives have a fitted effect of over 50% in size
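Enzyme and substrate buffer are dispensed first and compound is pin-transferred. ADP at 130 uM final then starts the reaction, which runs 45 min at room temperature. Detection reagent is added for 10 min before luminescence is imaged.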
Giardia FBPA inh: Giardia lamblia aldolase inhibition; purified Giardia FBPA; A8B2U2; Potency, µM (series often up to 59.6 µM), for inactives: at the highest dose activity, negative = inhibition, most hits filed as inhibitors; 290,000 tested, 0.71% active; also: potency is read from the fitted curve at half-maximal effect; % is scaled to controls: 0 for no effect and ±100 for the full control effect; nearly all actives have a fitted effect of over 55% in size
Target sequence (A8B2U2 whole entry, looked up): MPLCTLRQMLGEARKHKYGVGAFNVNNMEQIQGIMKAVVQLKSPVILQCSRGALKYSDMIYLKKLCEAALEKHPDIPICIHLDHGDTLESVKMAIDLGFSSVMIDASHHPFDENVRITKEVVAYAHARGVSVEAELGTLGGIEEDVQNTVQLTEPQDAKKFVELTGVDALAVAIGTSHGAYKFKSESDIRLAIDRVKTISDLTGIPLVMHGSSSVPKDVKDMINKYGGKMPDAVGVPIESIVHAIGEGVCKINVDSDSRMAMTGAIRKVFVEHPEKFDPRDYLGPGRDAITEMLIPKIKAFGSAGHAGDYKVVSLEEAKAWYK
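40 nM FBPA preincubated 10 min at RT with compound (up to 57.5 uM final), then substrate plus GAPDH/TPI/NAD/arsenate coupling and diaphorase/resazurin added. Fluorescence read after 20 min at RT, 525/598 nm.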
RE007 growth inh: less growth of the S. pombe RE007 Vpr strain; Potency, µM (series often up to 92.2 µM), without a hit: top-dose activity change, negative = less growth, actives largely listed as inhibitors; S. pombe RE007 Vpr strain, BacTiter-Glo ATP luminescence, 24 h; 360,000 tested, 0.21% active; active = well fitted falling curve with a large enough effect; inconclusive = small, poorly fitted or top-dose-only effect; inactive = no such curve, though single readings can be large or run the other way; also: potency is read from the fitted curve at half-maximal effect; % is scaled to controls: 0 for no effect and ±100 for the full control effect; nearly all actives have a fitted effect of over 50% in size
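Fission yeast strain RE007, carrying one chromosomally integrated HIV-1 vpr copy, was seeded at OD 0.01 in PMG+AL medium with 23 nL pinned compound. After 24 h at 30 °C and 99% humidity, viability was read by BacTiter-Glo luminescence.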
LmPK inh: LmPK (Leishmania mexicana) enzyme inhibition. AID 1721. purified LmPK, Kinase-Glo ATP luminescence, 1 h. Potency, µM (doses to about 57.5 µM), for the others: at the top dose activity change, negative = inhibition, hits mostly inhibitors. 290,000 tested, 0.37% active; also: potency is read from the fitted curve at half-maximal effect; % is scaled to controls: 0 for no effect and ±100 for the full control effect
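qHTS format; LmPK 0.1 nM; substrates PEP 0.5 mM and ADP 0.1 mM. One-hour room-temperature incubation, then coupled luciferase luminescence; 0.5 nM enzyme wells mark activation.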
Shiga inhibitor: Shiga toxin inhibition; 290,000 tested, 9.2% active; inhibition, % at 38.7 µM; Vero cells, Shiga toxin protein synthesis inhibition reporter; in the data active = inhibition mostly above about 28%, no sharp cut-off; inactive = mostly below about 43%; also: 0% is about no effect
Starred values were filed as active, the others as inactive. The sample as a whole holds a higher share of hits than the screen did. Unless noted, calls follow the shape of the dose curve; as a rule, active = well fitted curve in the direction sought with a large enough effect; inconclusive = small, poorly fitted or top-dose-only effect, or another doubt; inactive = no such curve, though single readings can be large; an effect the other way counts as inactive or inconclusive.

Screening COc1ccc(C(=O)c2ccccc2)c(O)c1 returned Cycloheximide cs 26*, Tb PYK inh -3%, Giardia FBPA inh 3%, RE007 growth inh -17%, LmPK inh 1% and Shiga inhibitor active.
CCCCn1c(N)c(N(CCOC)C(=O)c2ccc(S(=O)(=O)N3CCC(C)CC3)cc2)c(=O)[nH]c1=O was read as Tb PYK inh 0% and RE007 growth inh 17%.
CN1CCN(NC(=O)Nc2cccc(F)c2)CC1 was read as Cycloheximide cs 11*, Tb PYK inh -3%, RE007 growth inh 11%, LmPK inh -5% and Shiga inhibitor 50.
For N#C/C(=N\Nc1ccc(Cl)cc1)C(=N)N1CCCCC1 the results were Cycloheximide cs 23, Tb PYK inh 8%, RE007 growth inh -5%, LmPK inh 6% and Shiga inhibitor active.
CC(C)(C)C(=O)COC(=O)c1ccccc1O was read as Cycloheximide cs 13, Tb PYK inh -1%, Giardia FBPA inh 3%, RE007 growth inh -21%, LmPK inh 1% and Shiga inhibitor 20.
For O=C(O)Cc1sc(Nc2ccccc2)nc1-c1ccccc1 the results were Tb PYK inh -1%.
`C=CCC(C)(O)C#Cc1ccccc1` (configuration not stated) gave Giardia FBPA inh 3%.
For Cc1ccc2nc(NC(=O)CSCC(=O)Nc3cc(C)on3)sc2c1 the results were Tb PYK inh 2% and RE007 growth inh 0%.
Screening COc1ccc(NC(=O)Nc2ccc3c(c2)CCC3)cc1 returned Cycloheximide cs 27*, Tb PYK inh 5%, RE007 growth inh -5%, LmPK inh -4% and Shiga inhibitor 36*.
`COc1ccc(OC)c(C=C2CCc3ccccc3C2=O)c1` gave Tb PYK inh -8% and RE007 growth inh -5%.
Screening CC1=NN(c2ccccc2)C(=O)/C1=C/c1ccc[nH]1 returned Cycloheximide cs 21*, Tb PYK inh -2%, Giardia FBPA inh -1%, RE007 growth inh -11%, LmPK inh 1% and Shiga inhibitor 78*.
Screening COCCNC(=O)Nc1ccc2nc(C)sc2c1 returned Cycloheximide cs 13, Tb PYK inh -5%, Giardia FBPA inh -12%, RE007 growth inh 3%, LmPK inh -2% and Shiga inhibitor 64.
`CCn1c2ccc(OC)cc2c2nc3ccccc3nc21` gave Cycloheximide cs 5, Tb PYK inh 1%, Giardia FBPA inh -1%, RE007 growth inh -12%, LmPK inh 6% and Shiga inhibitor 11.
CC1(C)Cc2nc3sc4c(SCC(=O)NCc5ccco5)ncnc4c3cc2CO1 was read as Cycloheximide cs 51*, Tb PYK inh -7%, Giardia FBPA inh -1%, RE007 growth inh -13%, LmPK inh -2% and Shiga inhibitor 99*.
Screening O=C(Nc1ccc(F)cc1)C(c1ccnc2ccccc12)N1CCN(c2cccc(C(F)(F)F)n2)CC1 (configuration not stated) returned RE007 growth inh -3%.
For CCc1ccc(OCc2ccc(C(=O)O)o2)cc1 the results were Cycloheximide cs 64*, Tb PYK inh 4%, Giardia FBPA inh 15%, RE007 growth inh 2%, LmPK inh 3% and Shiga inhibitor 101*.
CC(=O)Oc1ccc(C(=O)Nc2cccc(NC(=O)c3ccco3)c2)cc1 was read as Cycloheximide cs -2, Tb PYK inh -17%, Giardia FBPA inh 15%, RE007 growth inh -3%, LmPK inh -6% and Shiga inhibitor 4.
`c1coc(-c2nnc(NC3=NCCC3)o2)c1` gave Cycloheximide cs 29*, Tb PYK inh 1%, Giardia FBPA inh 1%, RE007 growth inh -4%, LmPK inh -16% and Shiga inhibitor 66*.
Screening Cc1ccc(S(=O)(=O)NCc2cccc([N+](=O)[O-])c2)cc1 returned Tb PYK inh -2% and RE007 growth inh -14%.
For CCSc1nnc(-c2cccs2)o1 the results were Cycloheximide cs 28*, Tb PYK inh 1%, Giardia FBPA inh 1%, RE007 growth inh 2%, LmPK inh -1% and Shiga inhibitor 28.
For NNC(=O)C(Cc1ccc(O)cc1)N1Cc2ccccc2C1=O (configuration not stated) the results were Cycloheximide cs -5, Tb PYK inh 2%, Giardia FBPA inh -2%, RE007 growth inh 5%, LmPK inh -3% and Shiga inhibitor -1.
Screening Cc1c(C(=O)NCc2ccco2)oc2c(F)cccc12 returned Tb PYK inh -8% and RE007 growth inh -16%.
For COc1cc(C(=O)OCC(=O)N2CCOCC2)c([N+](=O)[O-])cc1OC the results were Cycloheximide cs -3, Tb PYK inh -1%, Giardia FBPA inh -15%, RE007 growth inh -13%, LmPK inh 1% and Shiga inhibitor -5.
`CCOC(=O)C1=CC[C@@H](c2ccccc2)N(S(=O)(=O)c2ccc(C)cc2)[C@H]1C#N` gave Tb PYK inh -10% and RE007 growth inh 8%.
`COc1ccc(/C=C/C(=O)Oc2cc(C)[nH]c(=O)c2[N+](=O)[O-])cc1OC` gave Cycloheximide cs 59*, Tb PYK inh 7%, Giardia FBPA inh -3%, RE007 growth inh 4%, LmPK inh 0% and Shiga inhibitor 164*.

Screening results: PubChem BioAssay, National Center for Advancing Translational Sciences (NCATS)
